# In publication PMC5540273 (PLoS ONE, 2017):
# Tests used:
# Settings in all cases: concentration: 1 μM, replicates: in singlicate; n = 1
# TNNI3K = system: TNNI3K
# TRKA = system: T1, TRKA
# T1 construct: gene NTRK1
# TRKB = system: TRKB
# TRKC = system: T2, TRKC
# T2 construct: gene NTRK3
# TRPM6 = system: TRPM6
# TSSK1B = system: TSSK1B
# TSSK3 = system: TSSK3
# TTK = system: TTK
# TXK = system: TXK
# [1] = system: TYK2(JH1domain-catalytic)
# 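Further: KINOMEscan kinase panel screen.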
Structure (SMILES),%Inh (TNNI3K) [%],%Inh (TRKA) [%],%Inh (TRKB) [%],%Inh (TRKC) [%],%Inh (TRPM6) [%],%Inh (TSSK1B) [%],%Inh (TSSK3) [%],%Inh (TTK) [%],%Inh (TXK) [%],%Inh [1] [%]
N#CC1(c2cccc(C(=O)Nc3cccc(Oc4ccc5nc(NC(=O)C6CC6)sc5n4)c3)c2)CC1,90.5,0,7,0,12,0,0,9,86,0
CC(C)c1nc(-c2ccc(F)c(NS(=O)(=O)c3c(F)cccc3F)c2)c(-c2ccnc(Nc3ccc(N4CCOCC4)nc3)n2)s1 [GSK1804250],18,98,0,0,7,15,24,52,85,39
CN(C)CCNS(=O)(=O)c1ccc(-c2ccnc3[nH]ccc23)cc1 [GSK977620],3,93.4,63,54,0,58,15,50,91,46
CCn1c(-c2nonc2N)nc2c(-c3ccccc3)ncc(OCCCN)c21.O=C(O)C(F)(F)F.O=C(O)C(F)(F)F [GSK260205],16,0,23,26,19,11,24,0,0,88
O=C(Nc1n[nH]c2cc(-c3cccs3)ccc12)C1CC1 [SB-731284],0,3,0,3,39,0,7,10,0,28
COc1ccc(C)c(Nc2ccnc(Nc3ccc(-c4cnc[nH]4)cc3)n2)c1.Cl [GW784041],100,0,0,0,0,10,0,15,15,44
CS(=O)(=O)c1cccc(CNc2nc(Nc3ccc4c(c3)CCC(=O)N4)ncc2C(F)(F)F)c1,0,98,92.9,73,0,0,0,99.6,0,89
CC(C)c1nc(-c2cccc(NS(=O)(=O)c3c(F)cccc3F)c2)c(-c2ccnc(Nc3ccc(N4CCOCC4)nc3)n2)s1.Cl [GSK1723980],52,61,0,14,27,0,19,61,92.7,45
Cc1cccc(Nc2nc(NCCN)ncc2C(N)=O)c1 [GSK1292139],0,72,57,43,44,38,55,36,11,44
N#Cc1cnc2cc(-c3cnc(CNCCN4CCOCC4)s3)ccc2c1Nc1ccc(Oc2ccccc2)cc1 [GW664114],2,55,42,46,48,1,8,0,71,0
Fc1cc(Cl)ccc1Nc1ccnc2cc(-c3ccc(CN4CCOCC4)o3)ccc12 [GW560109],7,42,41,35,35,21,3,21,86,18
COc1cc(Nc2nccc(N3CCC(NC(=O)Nc4ccc5c(c4)OCO5)C3)n2)cc(OC)c1OC (centres unmarked) [GSK1379766],0,57,43,73,47,8,9,0,38,38
CC(C)(C)c1ccc(C(=O)Nc2cn3cc(-n4ccnc4)ccc3n2)cc1,2,0,0,0,0,0,0,1,0,22
Cc1ccc(Nc2ccnc(Nc3ccc(C)c(F)c3)n2)cc1O.Cl [GW582868],0,0,50,35,0,11,8,0,12,31
COc1cccc(NC(=O)NCCNc2ccnc(Nc3ccc(F)cc3)n2)c1 [GSK1379879],0,0,31,38,21,0,14,0,4,33
Cl.O=C(Nc1ccc(Oc2ccc3[nH]c(NC(=O)c4ccco4)nc3c2)cc1)Nc1cc(C(F)(F)F)ccc1F [GW683134],87,98.9,98.3,97.4,1,0,6,0,16,16

Structure (SMILES),%Inh (TNNI3K) [%],%Inh (TRKA) [%],%Inh (TRKB) [%],%Inh (TRKC) [%],%Inh (TRPM6) [%],%Inh (TSSK1B) [%],%Inh (TSSK3) [%],%Inh (TTK) [%],%Inh (TXK) [%],%Inh [1] [%]
COc1cccc(C2=C(Nc3cccc(O)c3)C(=O)NC2=O)c1 [SB-390771],21,0,0,46,4,27,9,10,11,21
Cc1ccc(-c2ccc3occ(-c4ccc(S(C)=O)cc4)c3c2)nn1 (centres unmarked),0,0,0,11,0,0,0,8,2,1
Cc1cccc(Nc2nc(N[C@H]3CCCC[C@H]3N)ncc2C(N)=O)c1.Cl [GSK986310],31,99,55,22,0,64,33,36,0,70
CCNc1nccc(-c2c(-c3ccc(F)cc3)ncn2C2CCN(C)CC2)n1,0,0,0,0,0,0,0,7,0,0
CN1CCN(Cc2ccc(NC(=O)Nc3ccc(N(C)c4ccnc(Nc5ccc(CS(C)(=O)=O)cc5)n4)cc3)cc2)CC1.Cl [GW827654],46,91.4,92,92.5,0,0,47,28,85,97.9
COC(=O)Nc1nc2ccc(Oc3ccc(CC(=O)Nc4cc(C(F)(F)F)ccc4F)cc3)cc2[nH]1 [GW680903],70,0,37,49,16,0,24,0,8,23
Cn1cc(-c2cnc(N)c3c(-c4ccc5c(c4)CCN5C(=O)Cc4ccccc4)csc23)cn1 [GSK2593074],0,79,80,66,15,0,0,7,9,0
CC(C)NCC(Cc1ccccc1)NC(=O)c1cc(Br)c(-c2ccnc3[nH]ccc23)s1.Cl.Cl (centres unmarked) [GSK1383281],0,75,64,52,0,32,2,58,79,53
O=C(Nc1n[nH]c2nc(-c3cccc(O)c3)ccc12)C1CC1 [SB-711805],0,4,19,24,3,0,0,14,0,18
Cc1ccc(NC(=O)c2ccc(Cl)c(Cl)c2)cc1-c1ccc(C(=O)Nc2ccncc2)cc1 [GSK1398460],60,0,0,0,14,20,48,15,0,0
O=C(O)C(F)(F)F.O=c1[nH]ccc2nc(N[C@@H]3CCNC3)nc(Nc3cc(Cl)cc(Cl)c3)c12 [GSK2188764],39,100,76,62,37,75,85,87,0,80
COc1ccc(C2=C(Nc3cccc(O)c3)C(=O)NC2=O)cc1 [SB-390766],27,0,41,51,30,8,12,0,8,25
CN(c1ccc(F)c(NC(=O)c2cccc(OC(C)(C)C#N)c2Cl)c1)c1ccc2nc(NC(=O)C3CC3)sc2n1,36,6,0,11,9,24,2,6,5,11
Fc1cc(Cl)ccc1Nc1ccnc2cc(-c3ccc(CN4CCSCC4)o3)ccc12 [GW560106],10,72,28,0,3,0,14,13,82,19
CCOc1nccc(-c2c(-c3ccc(F)cc3)ncn2C2CCNCC2)n1 [SB-249175],4,47,21,18,18,0,34,0,10,45
O=C(Nc1c(F)cccc1F)c1cc(C(=O)c2ccccc2F)c[nH]1 [GSK1326180],0,27,0,12,0,0,24,6,0,0
